From PubChem BioAssay (NCATS) come the findings set out here.

Assay [1] has as its target Cytochrome P450 1A2 (Homo sapiens) (UniProt P05177). Nature of the assay: p450-cyp1a2 (AID 410; calls by dose curve; further: potency means the concentration at half of the fitted maximal effect). In outline: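 Read-out is luminescence from luciferin produced by CYP1A2 demethylation of Luciferin-ME (100uM, at Km). Detection reagent stopped the 60 min NADPH-dependent reaction; signals were normalized to 57 uM furafylline.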
A short description of assay [2]: NFAT Signaling Pathway (AID 444).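 Further: carbachol stimulus at about its EC50 of 1 µM final; on the % scale 0 is the no-effect control and ±100 the full control effect.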 As to conditions: Jurkat NFAT-bla M1, carbachol, beta-lactamase ratio, 5 h; at 7.69 µM (top of the series) unless noted. In outline:
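Read-out: CCF4 FRET ratio (460 nm/530 nm) after 1 h RT dye loading, used for %activity and AC50 from titration series. Cells: Jurkat NFAT-β-lactamase/M1 line, treated with compound plus 1 uM carbachol for 5 h, 37 °C.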

The target in assay [3] is Glucocorticoid receptor (Homo sapiens) (UniProt P04150). Nature of the assay: GR-GFP Redistribution (AID 450;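 active means compounds whose dose series gives a full or clear partial fitted curve of increased nuclear translocation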; further: potency means the concentration at half of the fitted maximal effect). Conditions: U2OS GR-GFP nuclear translocation, laser cytometry, 2 h.
Sequence of Glucocorticoid receptor (Homo sapiens) (P04150 whole entry, looked up): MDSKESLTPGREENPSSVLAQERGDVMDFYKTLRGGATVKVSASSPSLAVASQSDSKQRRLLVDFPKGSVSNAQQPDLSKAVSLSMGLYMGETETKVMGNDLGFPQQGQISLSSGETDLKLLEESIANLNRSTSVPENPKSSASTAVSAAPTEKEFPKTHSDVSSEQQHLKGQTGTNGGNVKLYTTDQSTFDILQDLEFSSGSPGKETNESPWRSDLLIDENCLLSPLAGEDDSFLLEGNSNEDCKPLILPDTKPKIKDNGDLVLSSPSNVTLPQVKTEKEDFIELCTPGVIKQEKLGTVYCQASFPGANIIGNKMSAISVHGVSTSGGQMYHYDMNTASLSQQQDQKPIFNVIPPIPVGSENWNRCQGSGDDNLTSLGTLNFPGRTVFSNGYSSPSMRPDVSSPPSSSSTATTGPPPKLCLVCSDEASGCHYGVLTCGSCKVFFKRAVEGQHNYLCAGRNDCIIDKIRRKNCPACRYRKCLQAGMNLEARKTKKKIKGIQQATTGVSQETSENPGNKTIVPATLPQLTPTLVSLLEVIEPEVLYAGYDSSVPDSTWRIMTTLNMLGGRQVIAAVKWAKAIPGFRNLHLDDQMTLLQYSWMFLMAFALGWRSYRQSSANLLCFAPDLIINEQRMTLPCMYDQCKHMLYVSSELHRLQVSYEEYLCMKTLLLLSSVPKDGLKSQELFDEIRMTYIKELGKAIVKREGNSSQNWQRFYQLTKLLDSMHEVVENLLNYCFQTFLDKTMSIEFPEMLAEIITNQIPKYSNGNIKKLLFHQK
Assay [4] shares this target. In words: GR-EFC Redistribution (AID 451; calls by dose curve; further: potency means the concentration at half of the fitted maximal effect). As to conditions: CHO-K1 GR-EFC translocation, beta-gal luminescence, 2 h. In outline:
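Translocation of GR-ED fusion to nuclear EA restores b-gal, read by luminescence after 1 h room-temperature detection. Engineered CHO-K1 biosensor cells, 1,000/well, exposed 2 h at 37 C to titrations up to 46 uM final.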

The target of assay [5] is Mitogen-activated protein kinase 10 (Mus musculus) (UniProt Q61831). In words: JNK3 AlphaScreen Assay (AID 530).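 Further: kinase came from lysate of stimulated human HepG2 cells; signal reports phosphorylation of biotinylated GST-cJun 1-79 at Ser73 with 10 µM ATP; on the % scale 0 is the no-effect control and ±100 the full control effect.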 The method, boiled down:
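Kinase buffer: 20 mM Tris-HCl pH 7.6, 10 mM MgCl2, 1 mM DTT, 0.1 mM Na3VO4, 0.01% Tween-20; ATP 10 uM. Substrate biotin-GST-cJun(1-79), enzyme from activated HepG2 lysates. Detection by Ser73 phospho-antibody AlphaScreen.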

Assay [6] deals with 3',5'-cyclic-AMP phosphodiesterase 4B (Homo sapiens) (UniProt Q07343). In words: qHTS Assay for Inhibitors of PDE-IV (AID 607; active means well fitted activation curve with a large enough effect in the main read-out, with a control signal flat, not every such curve was filed as active; further: % of control where 0% means no effect). The method, boiled down: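 ACTOne HEK293 cells carry a modified cAMP-gated CNG channel and express endogenous PDE4; plated 1000 cells/well, compounds up to 22.9 uM final. Membrane-potential dye fluorescence (ex 535/em 590) was read; parental cells received 10 uM forskolin + 100 uM RO 20-1724.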
Sequence of 3',5'-cyclic-AMP phosphodiesterase 4B (Homo sapiens) (Q07343 whole entry, looked up): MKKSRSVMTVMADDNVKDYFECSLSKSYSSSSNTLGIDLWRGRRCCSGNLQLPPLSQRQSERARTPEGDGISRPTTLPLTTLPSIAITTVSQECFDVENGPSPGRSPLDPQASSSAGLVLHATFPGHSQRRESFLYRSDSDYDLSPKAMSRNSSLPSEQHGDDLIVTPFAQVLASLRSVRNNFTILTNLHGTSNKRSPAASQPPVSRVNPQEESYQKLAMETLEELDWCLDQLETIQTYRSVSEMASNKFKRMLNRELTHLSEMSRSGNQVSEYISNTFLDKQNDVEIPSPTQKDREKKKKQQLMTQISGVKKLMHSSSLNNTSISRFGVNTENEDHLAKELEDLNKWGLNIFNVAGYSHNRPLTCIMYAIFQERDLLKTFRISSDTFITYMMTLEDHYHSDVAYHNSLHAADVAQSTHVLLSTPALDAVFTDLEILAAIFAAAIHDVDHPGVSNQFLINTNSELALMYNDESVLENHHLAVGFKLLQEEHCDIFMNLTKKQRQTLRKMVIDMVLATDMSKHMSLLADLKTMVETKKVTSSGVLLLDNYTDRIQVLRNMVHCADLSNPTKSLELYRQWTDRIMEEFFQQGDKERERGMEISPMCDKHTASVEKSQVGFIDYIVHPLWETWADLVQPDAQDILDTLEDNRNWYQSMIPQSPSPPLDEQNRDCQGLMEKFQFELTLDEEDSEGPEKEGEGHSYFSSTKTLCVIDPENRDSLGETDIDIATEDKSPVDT

For assay [7], the target named is Cytochrome P450 3A4 (Homo sapiens) (UniProt P08684). Nature of the assay: qHTS Assay for Activators of Cytochrome P450 3A4 (AID 885; active means well fitted curve in the direction sought with a large enough effect; an effect the other way counts as inactive or inconclusive; further: nearly all actives have a fitted effect of over 65% in size). In outline: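 CYP3A4 activity: Luciferin-PPXE O-dealkylation, 25uM substrate, 200mM KPO4, RT throughout. Read-out is luciferase luminescence; higher values reflect activation.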
Sequence of Cytochrome P450 3A4 (Homo sapiens) (P08684 whole entry, looked up): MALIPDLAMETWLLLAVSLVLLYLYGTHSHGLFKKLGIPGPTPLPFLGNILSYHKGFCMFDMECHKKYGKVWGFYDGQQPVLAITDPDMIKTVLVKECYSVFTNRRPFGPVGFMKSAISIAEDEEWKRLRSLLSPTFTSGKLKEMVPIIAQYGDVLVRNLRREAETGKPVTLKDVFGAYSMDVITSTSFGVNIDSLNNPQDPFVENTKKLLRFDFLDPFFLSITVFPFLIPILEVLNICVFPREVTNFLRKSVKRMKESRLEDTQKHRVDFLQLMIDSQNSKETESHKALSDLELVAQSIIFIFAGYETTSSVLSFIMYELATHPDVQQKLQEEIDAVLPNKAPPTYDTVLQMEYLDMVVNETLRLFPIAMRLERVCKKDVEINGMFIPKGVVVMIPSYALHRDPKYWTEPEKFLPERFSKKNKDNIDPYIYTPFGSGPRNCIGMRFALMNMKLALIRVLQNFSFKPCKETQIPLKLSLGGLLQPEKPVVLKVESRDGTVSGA
Assay [8] in a line: qHTS Assay for Identification of Small Molecule Agonists for Hypoxia Response Element Signaling Pathway (AID 914; active means well fitted activation curve with a large enough effect in the signal ratio, with a control signal flat, not every such curve was filed as active; the % refers to the signal ratio; further: % of control where 0% means no effect). As to conditions: ME-180 HRE-bla reporter, beta-lactamase ratio, CoCl2, 17 h; activation: stronger effect = higher value. In outline:
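A beta-lactamase reporter under hypoxia response element control in ME-180 cells served as the system. Compound titrations plus EC50 CoCl2 ran 17 h at 37 degrees Celsius; AC50 values were fitted from %Activity.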

Assay [9] concerns the target Dual specificity protein kinase CLK4 (Homo sapiens) (UniProt Q9HAZ1). Nature of the assay: qHTS Assay for Inhibitors of CDC-like Kinase 4 (ADP-FP Assay) (AID 1795; active means well fitted curve in the direction sought with a large enough effect; an effect the other way counts as inactive or inconclusive;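 further: recombinant human CLK4 phosphorylating RS repeat peptide at 1 µM ATP; on the % scale 0 is the no-effect control and ±100 the full control effect; nearly all actives have a fitted effect of over 60% in size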). The method, boiled down: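 Kinase activity was measured as ADP production using Transcreener orange tracer (4 nM) and ADP antibody (1 ug/mL) fluorescence polarization, with ADP calculated from a calibration curve. The 1 h reaction contained 6.25 nM Clk4, 1 uM ATP and 100 uM RS peptide at pH 7.5 with Mg2+.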

The target of assay [10] is Ubiquitin carboxyl-terminal hydrolase 1 (Homo sapiens) (UniProt O94782). In words: Inhibitors of USP1/UAF1: Pilot qHTS (AID 504865; active means well fitted curve in the direction sought with a large enough effect; an effect the other way counts as inactive or inconclusive;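 further: rhodamine fluorescence freed from ubiquitin-rhodamine substrate followed over time; top concentration of the series differs between compounds; on the % scale 0 is the no-effect control and ±100 the full control effect; nearly all actives have a fitted effect of over 35% in size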). In outline: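 Deubiquitinase activity followed as kinetic rhodamine fluorescence release from 150 nM Ub-Rho. 1 nM USP1/UAF1 with compound, after 15 min room-temperature preincubation, in HEPES pH 7.8 buffer containing TCEP, EDTA, BSA and Tween-20.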
Sequence of Ubiquitin carboxyl-terminal hydrolase 1 (Homo sapiens) (O94782 whole entry, looked up): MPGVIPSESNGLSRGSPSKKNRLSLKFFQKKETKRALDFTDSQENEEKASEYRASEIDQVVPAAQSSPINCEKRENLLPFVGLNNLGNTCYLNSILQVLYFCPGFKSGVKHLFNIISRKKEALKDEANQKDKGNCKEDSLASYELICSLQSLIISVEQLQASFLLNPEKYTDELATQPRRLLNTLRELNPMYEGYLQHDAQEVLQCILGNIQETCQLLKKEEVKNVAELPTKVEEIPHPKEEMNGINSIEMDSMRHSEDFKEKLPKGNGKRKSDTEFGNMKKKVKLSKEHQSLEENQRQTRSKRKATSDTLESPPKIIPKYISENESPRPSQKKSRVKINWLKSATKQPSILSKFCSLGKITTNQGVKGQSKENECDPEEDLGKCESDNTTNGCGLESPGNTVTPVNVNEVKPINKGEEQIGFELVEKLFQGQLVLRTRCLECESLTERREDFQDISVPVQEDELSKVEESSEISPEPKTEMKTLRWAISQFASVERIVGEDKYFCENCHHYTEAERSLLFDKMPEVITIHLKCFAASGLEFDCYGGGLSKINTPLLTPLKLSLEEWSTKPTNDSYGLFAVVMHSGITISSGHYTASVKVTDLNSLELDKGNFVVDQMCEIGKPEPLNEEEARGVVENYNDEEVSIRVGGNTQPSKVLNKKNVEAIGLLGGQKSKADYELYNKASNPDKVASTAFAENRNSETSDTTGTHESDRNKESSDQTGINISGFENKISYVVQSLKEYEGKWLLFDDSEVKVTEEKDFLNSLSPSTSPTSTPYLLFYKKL

The target of assay [11] is Lysosomal acid glucosylceramidase (Homo sapiens) (UniProt P04062). In words: Glucocerebrosidase-p2 (AID 348; in the data active means potency below about 10 µM; further: potency means the concentration at half of the fitted maximal effect). As to conditions: purified GBA, blue fluorogenic substrate, 40 min. The method, boiled down: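 Normal human glucocerebrosidase (0.2 nM) with blue fluorogenic substrate (80 uM final) in citrate/phosphate pH 5.9 with 10mM sodium taurocholate, 0.01% tween-20; 40 min RT, NaOH/glycine stop; fluorescence Ex 365/Em 440; AC50 from a titration from 0.6 nM upwards.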
Sequence of Lysosomal acid glucosylceramidase (Homo sapiens) (P04062 whole entry, looked up): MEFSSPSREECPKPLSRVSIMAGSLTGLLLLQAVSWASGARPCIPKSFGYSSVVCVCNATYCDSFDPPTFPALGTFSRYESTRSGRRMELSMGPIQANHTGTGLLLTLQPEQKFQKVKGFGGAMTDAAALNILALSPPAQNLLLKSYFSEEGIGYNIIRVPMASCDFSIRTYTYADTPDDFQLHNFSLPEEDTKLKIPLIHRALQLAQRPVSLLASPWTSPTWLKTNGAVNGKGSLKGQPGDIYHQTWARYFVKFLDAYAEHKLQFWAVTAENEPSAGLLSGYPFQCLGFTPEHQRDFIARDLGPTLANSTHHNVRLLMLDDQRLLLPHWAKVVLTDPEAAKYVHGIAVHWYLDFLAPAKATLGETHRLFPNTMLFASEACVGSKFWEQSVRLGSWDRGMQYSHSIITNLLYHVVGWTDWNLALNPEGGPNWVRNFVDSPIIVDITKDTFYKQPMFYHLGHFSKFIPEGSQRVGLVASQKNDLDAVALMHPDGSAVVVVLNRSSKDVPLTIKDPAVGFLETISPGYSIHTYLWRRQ

A short description of assay [12]: AP1 Signaling Pathway (AID 357).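 Further: ME-180 reporter cells stimulated with EGF at its EC50 level; on the % scale 0 is the no-effect control and ±100 the full control effect.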 As to conditions: ME-180 (cervical carcinoma) AP-1-bla reporter, EGF-induced, beta-lactamase ratio, 5 h; at 7.69 µM (top of the series) unless noted. In outline: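 Titration-series screen for positive or negative modulators of EC50 EGF-induced signaling in ME-180 cells carrying an AP-1-driven beta-lactamase reporter. After 5 hours at 37 degrees Celsius, CCF4 460nm/530nm emission ratio gave %Activity; AC50 values derived.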

A short description of assay [13]: Stat Signaling Pathway (AID 446).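 Further: ME-180 cervical cancer cells given 40 pM IL-6 alongside compound; SIE-controlled beta-lactamase reporter measured as 460/530 nm FRET emission ratio; on the % scale 0 is the no-effect control and ±100 the full control effect.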 The method, boiled down: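 Compound effects on IL-6-induced STAT reporter activity were measured in ME-180 cells. After overnight culture, cells were co-treated with 40 pM IL-6 for 5 hrs before beta-lactamase substrate loading at room temperature.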
Assay [14] has as its target Cytochrome P450 2C19 (Homo sapiens) (UniProt P33261). Nature of the assay: qHTS Assay for Inhibitors and Substrates of Cytochrome P450 2C19 (AID 899; active means well fitted curve in the direction sought with a large enough effect; an effect the other way counts as inactive or inconclusive; further: nearly all actives have a fitted effect of over 60% in size; further: potency means the concentration at half of the fitted maximal effect). The method, boiled down: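 Luminescence readout of luciferin formed from 10uM Luciferin-H EGE (KM level) by 5 nM CYP2C19 in 50mM KPO4. 60 min NADPH-driven reaction at 37C after 10 min compound preincubation; data scaled to 57uM ketoconazole inhibition.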

Assay [15] concerns the target Glutathione peroxidase 1 (Homo sapiens) (UniProt P07203). Nature of the assay: Primary qHTS Assay for Inhibitors of Recombinant Selenoprotein Glutathione Peroxidase 1 (GPX1) (AID 1845191; active means well fitted curve in the direction sought with a large enough effect; an effect the other way counts as inactive or inconclusive; further: nearly all actives have a fitted effect of over 65% in size). The method, boiled down: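 NADPH consumption tracked by fluorescence at 340/450 nm between t=0 and t=15 min, room temperature. Final mix: 10 nM GPX1, 100 nM glutathione reductase, 1 mM GSH, 0.5 mM NADPH, 0.5 mM cumene hydroperoxide, 0.01% BSA; 30 min compound–enzyme preincubation.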

Values without a mark were called inactive. Results filed as inconclusive are left out. Calls of active or inactive are those of the source. Unless noted, the call rests on the fitted dose curve; in most records, active means well fitted curve in either direction with a large enough effect (not every such curve was filed as active); inconclusive means small, poorly fitted or top-dose-only effect, or another doubt; inactive means flat fitted curve, though single readings scatter. Some results are limits rather than exact numbers.

Sequence of Cytochrome P450 1A2 (Homo sapiens) (P05177 whole entry, looked up): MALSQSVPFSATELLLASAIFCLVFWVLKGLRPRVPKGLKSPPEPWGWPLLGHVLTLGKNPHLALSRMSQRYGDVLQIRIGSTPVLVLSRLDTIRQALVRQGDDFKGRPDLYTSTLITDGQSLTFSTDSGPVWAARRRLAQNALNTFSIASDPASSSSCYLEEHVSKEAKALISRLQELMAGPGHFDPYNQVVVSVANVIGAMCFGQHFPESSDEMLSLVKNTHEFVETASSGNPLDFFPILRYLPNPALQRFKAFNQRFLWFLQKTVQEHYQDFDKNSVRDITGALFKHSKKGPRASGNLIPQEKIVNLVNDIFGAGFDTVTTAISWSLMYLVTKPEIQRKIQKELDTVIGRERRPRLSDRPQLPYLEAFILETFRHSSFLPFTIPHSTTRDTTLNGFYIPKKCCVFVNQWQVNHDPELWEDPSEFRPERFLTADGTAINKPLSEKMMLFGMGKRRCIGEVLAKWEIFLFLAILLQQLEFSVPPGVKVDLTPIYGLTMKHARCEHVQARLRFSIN
Sequence of Dual specificity protein kinase CLK4 (Homo sapiens) (Q9HAZ1 whole entry, looked up): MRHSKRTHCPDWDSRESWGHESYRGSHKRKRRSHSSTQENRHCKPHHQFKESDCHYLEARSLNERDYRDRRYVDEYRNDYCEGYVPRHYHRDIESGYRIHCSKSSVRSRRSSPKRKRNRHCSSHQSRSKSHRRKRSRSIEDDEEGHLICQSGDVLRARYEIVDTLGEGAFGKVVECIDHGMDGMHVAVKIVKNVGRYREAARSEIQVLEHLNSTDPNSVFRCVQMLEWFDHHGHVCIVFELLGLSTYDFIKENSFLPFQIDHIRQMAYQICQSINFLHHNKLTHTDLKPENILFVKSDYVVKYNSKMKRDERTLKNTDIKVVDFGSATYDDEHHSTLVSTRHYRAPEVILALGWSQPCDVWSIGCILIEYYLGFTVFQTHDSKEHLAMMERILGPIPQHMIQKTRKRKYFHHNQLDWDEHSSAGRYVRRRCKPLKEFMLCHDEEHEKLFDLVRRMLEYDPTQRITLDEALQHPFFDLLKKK
Sequence of Cytochrome P450 2C19 (Homo sapiens) (P33261 whole entry, looked up): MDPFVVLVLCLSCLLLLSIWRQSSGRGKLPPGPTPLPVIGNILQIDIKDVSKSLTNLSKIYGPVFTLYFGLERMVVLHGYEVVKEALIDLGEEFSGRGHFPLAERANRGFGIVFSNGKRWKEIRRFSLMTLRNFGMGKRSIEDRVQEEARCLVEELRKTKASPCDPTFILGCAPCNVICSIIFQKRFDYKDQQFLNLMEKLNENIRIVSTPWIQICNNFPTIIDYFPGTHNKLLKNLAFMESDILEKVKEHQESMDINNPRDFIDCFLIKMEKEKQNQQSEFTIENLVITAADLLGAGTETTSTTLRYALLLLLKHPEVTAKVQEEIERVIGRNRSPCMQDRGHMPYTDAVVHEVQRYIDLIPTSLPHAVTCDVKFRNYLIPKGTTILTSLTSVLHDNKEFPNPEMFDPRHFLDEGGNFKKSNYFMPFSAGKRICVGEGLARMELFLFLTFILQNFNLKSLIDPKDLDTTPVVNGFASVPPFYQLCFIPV

Regarding `CN(C)C(=O)c1ccc(-c2ccc3ncnc(Nc4ccc(F)cc4)c3c2)cc1`, the Potency was 20 µM (active) in assay [1], more than 46 µM in assay [3] and more than 46 µM in assay [4]. The activity change, negative = inhibition in assay [2] is 24.8%. The Potency entry in assay [5], in [6], in assay [9] and in assay [10] was “inactive” in each case. The outcome in assay [7] was inactive. Moreover, the activation in assay [8] was 7.84%.

In the case of `COc1cccc(Cn2c(=O)c(CCc3ccccc3)nc3cnc(N(C)C)nc32)c1`, the Potency was more than 11.4 µM in assay [11]; 15.8 µM (active) in [1]; more than 9.22 µM in assay [3]; more than 46 µM in [4]; 0.794 µM (active) in assay [14]. Further, the activity change, negative = inhibition in assay [12] was -2.39%; in assay [2] it was 6.19%. In addition, the call in assay [13] and in assay [7] was inactive. In addition, the Potency result in assay [5] and in assay [9] was “inactive” throughout.

`NCc1ccc(Oc2ccccc2)cc1`: in assay [15], the Potency result is “inactive”.

Regarding `CN(C)Cc1ccccc1-c1ccc2ncnc(N(C)C)c2c1`, the activity change, negative = inhibition in assay [12] is -1.59%; in assay [2], -2.16%. The Potency in assay [1] is 12.6 µM (active); in [3] it was more than 46 µM; in [4], more than 46 µM. The molecule was called inactive in assay [13] and in [7]. The Potency result in assay [5], in [6], in [9] and in assay [10] was “inactive” throughout.

In the case of `CN1CCN(c2nc(-c3ccoc3)nc3ccccc23)CC1`, the activity change, negative = inhibition was 6.84% in [12] and -2.81% in assay [2]. For the same molecule, the results for the Potency in assay [1], in [3] and in assay [4] were 1.26 µM (active), more than 46 µM and more than 46 µM, respectively. Further, the molecule was classed as inactive in [13] and in [7]. In addition, the Potency entry in assay [5], in [9] and in assay [10] was “inactive” in each case.

In the case of `CO[C@H]1/C=C\O[C@@]2(C)Oc3c(C)c(O)c4c(O)c(c5c(c4c3C2=O)=NC2(CCN(CC(C)C)CC2)N=5)NC(=O)/C(C)=C\C=C/[C@H](C)[C@H](O)[C@@H](C)[C@@H](O)[C@@H](C)[C@H](OC(C)=O)[C@@H]1C`, in [15], the Potency entry is “inactive”.

For `Cc1nc2cnc(N3CCOCC3)nc2n(CCc2ccccc2)c1=O`, the Potency in assay [11] is more than 11.4 µM; in assay [3] it was more than 9.22 µM; in assay [4], more than 46 µM. The activity change, negative = inhibition in [12] was 3.7%; in assay [2], 15.3%. For the same molecule, the molecule was classed as inactive in [13]. In addition, the Potency entry in assay [5], in assay [9] and in assay [10] was “inactive” in each case.

In the case of `CNc1ncncc1-c1ccccc1CN(C)C`, the Potency in assay [11] is more than 11.4 µM; in assay [3], more than 46 µM; in assay [4], more than 46 µM. Moreover, the activity change, negative = inhibition in [12] is 7.24%; in assay [2] it was -28.4%. Further, the molecule was called inactive in assay [13]. Besides, the Potency entry in [6], in assay [14], in assay [9] and in assay [10] was “inactive” each time.
